High-throughput results (PubChem BioAssay)
Pf growth 96h – P. falciparum growth inhibition at 96 hours; P. falciparum luciferase reporter growth, 96 h; Potency, µM (series often up to 28.7 µM), without a hit: at the highest dose activity change, negative = inhibition, most hits filed as inhibitors; actives 6.9% (n = 320,000); active = well fitted inhibition curve with a large enough effect; inconclusive = small, poorly fitted or top-dose-only effect, or another doubt; inactive = no such curve, though single readings can be large or run the other way; also: % is scaled to controls: 0 for no effect and ±100 for the full control effect
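Readout is luminescence from an integrated firefly luciferase in P. falciparum. Red cells, 2% hematocrit and 0.05% parasitemia final, were cultured with compound through two parasite generations (96 hours) at 37 C, 5% CO2.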
SARS PLpro yeast – blocks SARS-CoV papain-like protease in a yeast assay | S. cerevisiae expressing SARS-CoV PLpro, growth rescue | Potency, µM (doses to about 32.9 µM), for inactives: at the top dose activity, positive = growth rescue, most hits filed as activators | actives 0.19% (n = 330,000) | AID 485353; also: 0% is about no effect; nearly all actives have a fitted effect of over 55% in size
NS1 inh – inhibitors of influenza NS1 protein function; Potency, µM (highest dose often 46.1 µM), for inactives: at the highest dose activity, positive = more growth; actives 0.4% (n = 270,000); AID 2326; also: actives are rising curves; nearly all actives have a fitted effect of over 50% in size
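A cell-based growth assay was used: compounds that relieve NS1-induced slow growth of budding yeast raise OD600. Assay medium was yeast nitrogen base with ammonium sulphate and -URA supplement, pH 6.0, with 2% galactose.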
Pf growth 48h – P. falciparum growth inhibition at 48 hours (one generation) | P. falciparum luciferase growth in erythrocytes, 48 h | Potency, µM (doses to about 28.7 µM), without a hit: at the highest dose activity change, negative = inhibition, actives largely listed as inhibitors | actives 5.9% (n = 310,000); active = well fitted inhibition curve with a large enough effect; inconclusive = small, poorly fitted or top-dose-only effect, or another doubt; inactive = no such curve, though single readings can be large or run the other way; also: % is scaled to controls: 0 for no effect and ±100 for the full control effect
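Firefly luciferase activity from engineered P. falciparum reports growth; inhibitors lower the luminescent signal. Cultures contained 2% hematocrit erythrocytes at 0.1% final parasitemia.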
An asterisk follows results filed as active; [ ] = remark or other dose. Shown are actives, neighbours in structure and some others; about 10% of the full set was active somewhere. Unless noted, calls follow the shape of the full dose curve. Potency is read from the fitted curve at half-maximal effect.

CCN(CC)C(=O)CC(c1cc(OC)c(OC)c(OC)c1)c1c(OC)cc(OC)c2ccc(=O)oc12 (stereo unspecified) was read as Pf growth 96h 12µM*, SARS PLpro yeast 0%, NS1 inh -6% and Pf growth 48h 12µM*.
For O=C(NCCC1=CCCCC1)c1c(O)nc2sccn2c1=O the results were Pf growth 96h inconclusive, SARS PLpro yeast 3% and Pf growth 48h 12µM*.
Cc1cc(C)c2cc(C#N)c(N3CCCC3)nc2c1 was read as Pf growth 96h 10µM*, SARS PLpro yeast -3%, NS1 inh 0% and Pf growth 48h -5%.
CC(=O)Nc1ccc2nc(NC(=O)CN3CCOCC3)sc2c1 was read as Pf growth 96h -3%, SARS PLpro yeast 2%, NS1 inh -1% and Pf growth 48h -5%.
`COC(CNC(=O)c1ccc(CS(=O)(=O)c2ccc(Br)cc2)o1)OC` gave Pf growth 96h 5%, SARS PLpro yeast 1%, NS1 inh -1% and Pf growth 48h -26%[0.00184 µM].
Cc1ccccc1OCCOC(=O)c1c(-c2ccccc2)noc1C was read as Pf growth 96h inconclusive, SARS PLpro yeast -5%, NS1 inh -34% and Pf growth 48h 12µM*.
Screening CCOC(=O)c1ccc(NC(=O)CN2C(=O)NC3(CCCCCCC3)C2=O)cc1 returned Pf growth 96h inconclusive, SARS PLpro yeast 7% and Pf growth 48h inconclusive.
`Cc1ccccc1-n1c(SCc2cccc(F)c2)nc2[nH]ncc2c1=O` gave Pf growth 96h inconclusive, SARS PLpro yeast -28%, NS1 inh 11% and Pf growth 48h inconclusive.
CC[n+]1c(/C=C/Nc2ccccc2)oc2ccccc21 was read as Pf growth 96h inconclusive, SARS PLpro yeast -6%, NS1 inh -12% and Pf growth 48h inconclusive.
For O=C(O)C1CCCC[C@H]1C(=O)Nc1ncc([N+](=O)[O-])s1 (stereo partly specified) the results were Pf growth 96h 22%, SARS PLpro yeast -9% and Pf growth 48h 8%.
Cc1cnc(NC(=O)[C@H](C)N2C(=O)C3CCCCC3C2=O)s1 (stereo partly specified) was read as Pf growth 96h 15%, SARS PLpro yeast -3%, NS1 inh 0% and Pf growth 48h 3%.
For COCc1cc(=O)[nH]c(SCC(=O)c2ccccc2)n1 the results were Pf growth 96h -20%, SARS PLpro yeast -1%, NS1 inh 1% and Pf growth 48h 2.1µM*.
`Cc1ccc(CSCCNC(=O)c2ccc(NS(C)(=O)=O)cc2)cc1` gave Pf growth 96h 31%, SARS PLpro yeast 2%, NS1 inh 2% and Pf growth 48h 2%.
Screening Cc1ccccc1-c1nc(CN(Cc2c(C)nn(C)c2C)C2CC2)c(C)o1 returned Pf growth 96h 37%, SARS PLpro yeast 0%, NS1 inh -2% and Pf growth 48h 12µM*.
Screening CCc1ccc(CN2CCCC(CNC(=O)c3cccc(OC)c3OC)C2)cc1 (stereo unspecified) returned Pf growth 96h inconclusive, SARS PLpro yeast 7%, NS1 inh 15% and Pf growth 48h inconclusive.
Screening O=C(c1cccc(S(=O)(=O)Nc2ccc(F)cc2)c1)N1CCC1 returned Pf growth 96h -26%, SARS PLpro yeast 3% and Pf growth 48h inconclusive.
Screening COc1ccc(-c2nn(-c3ccccc3)cc2/C=N/n2cnnc2)cc1OC returned Pf growth 96h -14%, SARS PLpro yeast 0%, NS1 inh -7% and Pf growth 48h inconclusive.
For CCOC(=O)c1c(C)[nH]c(C(=O)OCc2csc(CC(=O)Nc3ccccc3C)n2)c1C the results were Pf growth 96h 12µM*, SARS PLpro yeast -7% and Pf growth 48h 9.3µM*.
`CC1CCCC(C)N1CC(O)COC1CCC(C(C)(C)C)CC1` (stereo unspecified) gave Pf growth 96h 81%, SARS PLpro yeast -5%, NS1 inh -26% and Pf growth 48h 10µM*.
For Cc1ccc(NC(=O)c2cc([N+](=O)[O-])ccc2NCc2cccnc2)cc1Cl the results were Pf growth 96h 2.1µM*, SARS PLpro yeast -3%, NS1 inh 15% and Pf growth 48h 5.9µM*.
Screening COc1ccc(OCc2cc(C(=O)NCCCc3ccccc3)no2)c(Cl)c1 returned Pf growth 96h 9.3µM*, SARS PLpro yeast -1%, NS1 inh -35% and Pf growth 48h inconclusive.
Screening CCN(CC)CCN1C(=O)C(=O)/C(=C(/O)c2cccc(OC)c2)C1c1ccccn1 (stereo unspecified) returned Pf growth 96h 12µM*, SARS PLpro yeast 11%, NS1 inh -4% and Pf growth 48h inconclusive.
For O=C(CCCN1C(=O)/C(=C/c2ccccc2Cl)SC1=S)NNC(=O)c1cccnc1 the results were Pf growth 96h inconclusive, SARS PLpro yeast -1%, NS1 inh 4% and Pf growth 48h 9.3µM*.
O=C(Nc1c2c(nn1-c1ccc(F)cc1)CS(=O)(=O)C2)C1CCCC1 was read as Pf growth 96h 10µM*, SARS PLpro yeast -3%, NS1 inh -3% and Pf growth 48h 4%.
Screening CC1CCCN(C(=O)C2CCN(S(=O)(=O)c3ccc4c(c3)CC(C)N4C(=O)C3CC3)CC2)C1 (stereo unspecified) returned Pf growth 96h 23%, SARS PLpro yeast 1%, NS1 inh 7% and Pf growth 48h inconclusive.
O=C(c1ccccc1)c1ccc(N2CCOCC2)c(F)c1 was read as Pf growth 96h 0%, SARS PLpro yeast 5%, NS1 inh 2% and Pf growth 48h 187%.
Screening Cc1c(NC(=O)c2cccc(S(=O)(=O)N3CCOCC3)c2)c(=O)n(-c2ccccc2)n1C returned Pf growth 96h 8.3µM*, SARS PLpro yeast 4%, NS1 inh 0% and Pf growth 48h -3%.
Screening CC(NC(=O)CN1C(=O)NC2(CCc3ccccc32)C1=O)c1ccccc1 (stereo unspecified) returned Pf growth 96h 8%, SARS PLpro yeast -7% and Pf growth 48h 0%.
Screening COc1cccc(CN2CCN(C(c3ccccc3)c3ccccc3)CC2)c1O returned Pf growth 96h 0.41µM*, SARS PLpro yeast 5%, NS1 inh 2% and Pf growth 48h inconclusive.
Screening O=C(Nc1ccccc1)c1cc(-n2cnnc2)ccc1Cl returned Pf growth 96h 43%, SARS PLpro yeast 10µM*, NS1 inh 11% and Pf growth 48h -11%.
For COC(C/C=C\[C@@H](O)COCc1ccccc1)OC the results were Pf growth 96h 52%, SARS PLpro yeast 0%, NS1 inh 6% and Pf growth 48h 53%.
COc1ccc(Cl)cc1NC(=O)CN(C)C(=O)c1cccc2cccnc12 was read as SARS PLpro yeast -3%.
Screening CC(=O)NCCSc1ccc(S(=O)(=O)N2CCCC2)cn1 returned Pf growth 96h -29%, SARS PLpro yeast -7% and Pf growth 48h inconclusive.
For CC(C)(C)c1nc(SCC(=O)Nc2nc3c(s2)CCCC3)c2ccccc2n1 the results were Pf growth 96h inconclusive, SARS PLpro yeast -4%, NS1 inh -10% and Pf growth 48h 1.2µM*.
CCOC(=O)c1sc(=S)n(-c2cccc(C(F)(F)F)c2)c1SC was read as Pf growth 96h inconclusive, SARS PLpro yeast -10%, NS1 inh -9% and Pf growth 48h inconclusive.
